Screening results: PubChem BioAssay, The Scripps Research Institute Molecular Screening Center
A selection: hits, their analogues and other compounds. The true share with any hit is near 1.1%.
HTR5A ag ctr – counter-screen for OPRM1-OPRD1 agonists: human HTR5A agonism; P47898; HTR5A agonist assay, luminescence, cell-based; activation, % at 9.3 µM; hit rate 0.61% among 340,000; in the data active = activation mostly above about 9.5%, no sharp cut-off; inactive = mostly below about 7.6%;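 also: 0% = cells with vehicle only and 100% = reference agonist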
Target sequence (P47898 whole entry, looked up): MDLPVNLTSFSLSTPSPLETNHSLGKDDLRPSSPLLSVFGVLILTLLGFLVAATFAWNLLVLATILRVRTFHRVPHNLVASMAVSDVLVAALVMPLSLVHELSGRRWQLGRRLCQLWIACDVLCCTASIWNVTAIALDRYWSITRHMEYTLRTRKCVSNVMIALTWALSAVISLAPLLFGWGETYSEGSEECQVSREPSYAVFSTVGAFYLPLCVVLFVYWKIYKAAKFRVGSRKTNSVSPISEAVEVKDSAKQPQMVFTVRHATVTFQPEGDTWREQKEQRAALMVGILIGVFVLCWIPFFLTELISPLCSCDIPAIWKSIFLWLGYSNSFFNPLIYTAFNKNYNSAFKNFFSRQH
MOR-DOR ag – OPRM1-OPRD1 heterodimerization agonism; P35372+P41143; cells, luminescence; activation, % at 9.3 µM; hit rate 0.3% among 340,000; AID 504326; in the data active = activation above about 18%;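 also: 0% = vehicle-treated cells and 100% = reference agonist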
HTR5A inv ctr – counter-screen for OPRM1-OPRD1 inverse agonists: human HTR5A inverse agonism; inhibition, % at 9.3 µM; P47898; HTR5A cell line, luminescence; hit rate 0.083% among 340,000; in the data active = inhibition mostly above about 23%, no sharp cut-off; inactive = mostly below about 18%;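 also: 0% = cells with DMSO and 100% = no-cell wells with DMSO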
OPRM1-OPRD1 inv – mu-delta opioid heterodimer inverse agonism. cell-based MOR-DOR heterodimer luminescence. inhibition, % at 9.3 µM. hit rate 0.21% among 340,000. AID 504357; in the data active = inhibition above about 22%, passing the limit was not always enough;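 also: 0% = cells with DMSO and 100% = wells without cells with DMSO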
* hit, by the source's call.

SMILES	HTR5A ag ctr	MOR-DOR ag	HTR5A inv ctr	OPRM1-OPRD1 inv
CC1(C)Cc2cccc(OCC(=O)Nc3ccccc3F)c2O1	3	0	-7	0
O=C1c2[nH]nc(-c3ccccc3O)c2C(c2cccc(Cl)c2)N1Cc1ccco1 (configuration not stated)	14*	14	-37	-65
CC(=O)c1cccc(NS(=O)(=O)c2ccc(NC(=O)N3CCCCC3)cc2)c1	11*	-1	-5	4
Cc1cccc(NC(=S)N/N=C/c2ccc(Cl)c([N+](=O)[O-])c2)c1	9.3*	8	-22	-44
Cc1ccccc1C(=O)c1c[nH]c(C(=O)NCc2ccco2)c1	-2	-1	5	5
Cc1ccc(S(=O)(=O)NCC(=O)OCC(=O)c2ccc(S(=O)(=O)N3CCCCC3)cc2)cc1C	-17	-19	42*	77*
Cc1cc(NC(=O)CSc2nccn2C)n(-c2ccccc2)n1	14*	1	-20	-6
COC(=O)c1c(NC(=O)CCC(=O)O)sc2c1CCCCC2	14*	-1	-7	6
COc1ccc(C2=NN(C(=O)CCC(=O)O)C(c3ccccc3F)C2)cc1 (configuration not stated)	2	-2	7	9
CC(C)(C)c1ccc(S(=O)(=O)NNC(=O)c2cc3ccccc3[nH]2)cc1	13*	15	-48	-73
C=C[C@H](CC(C)C)N(Cc1ccccc1)S(=O)(=O)N(Cc1ccccc1)[C@@H](C=C)CC(C)C	0	-8	32*	42*
O=C(CN(C(=O)c1csnn1)c1cccc(Cl)c1)NCCc1ccccc1	6	1	-2	-10
COc1ccccc1CC(=O)N1CCN(S(=O)(=O)c2ccccc2F)CC1	6	-2	-23	9
C[C@H](NC(=O)CCCOc1ccc(Cl)cc1Cl)c1nnc2ccccn12	-1	-4	-15	20
Nc1nc(N)c2c(ccc3nccc32)[nH]1	12*	-1	-42	3
COc1cc(C2CC(c3cccs3)=NN2C(=O)CCl)ccc1OC(F)F (configuration not stated)	59*	74*	-144	-414
Cc1cccc(-n2ncc3c(NCc4ccc5c(c4)OCO5)ncnc32)c1	7	5	-37	-25
O=C(COc1ccccc1)Nc1ccc(CSc2ccccc2)cc1	12*	10	1	-56
O=C1N=C(N2CCCCC2)S/C1=C\c1ccccc1F	3	-1	-11	6
Cc1cc(C(=O)NNC(=O)c2ccc(Cl)cc2)c2ccccc2n1	-3	-1	9	5
CCn1ccnc1CNCc1cn(-c2cc(C)ccc2C)nc1-c1ccccc1	-4	2	2	-12
COc1ccc(NC(=O)CSc2n[nH]c(-c3ccccn3)n2)cc1	1	-3	-2	16
CCOC(=O)c1c(SCCN2CCCCC2)n(-c2ccccc2)c(=S)n(-c2ccccc2)c1=O	2	0	-8	-2
Cc1ccc(NC(=S)NCCO)c(C)c1	12*	-2	14	10
CCOc1cc(C(=O)N/N=C/c2ccsc2)cc(OCC)c1OCC	14*	-2	1	12
SMILES	HTR5A ag ctr	MOR-DOR ag	HTR5A inv ctr	OPRM1-OPRD1 inv
O=C(NCCS(=O)(=O)N1CCN(c2ccccc2)CC1)C1CC1	3	-3	-7	14
Cc1ccc(S(=O)(=O)N(C)C)cc1NC(=O)COC(=O)/C=C/c1cnc2ccccc2n1	14*	1	-41	-7
COc1ccc(CNC(=O)C2CCCN(S(=O)(=O)c3ccc(F)cc3)C2)cc1 (configuration not stated)	0	-2	6	7
CC1CCCC(C)N1C(=O)COC(=O)CNC(=O)c1ccccc1F (configuration not stated)	-3	-4	8	17
CCN1CCN(Cc2ccc(NC(=O)c3cc(NC(=O)c4cnn(-c5ccccc5)c4N)cc(OC)c3)cc2C(F)(F)F)CC1	12*	0	-18	1
CC[C@]1(C(=O)OC)[C@H]2C(=O)N(Cc3ccccc3)C(=O)[C@H]2[C@H]2CN=C(SCC3CC3)N21	5.3*	-2	-18	9
N#Cc1ccc(C(=O)Nc2cccc3ccccc23)c(F)c1	1	-1	-6	4
Cc1ccc(Cn2nnc3c(=O)[nH]c(C4CCN(S(=O)(=O)c5ccc(C)cc5)CC4)nc32)cc1	1	0	-9	-2
COc1ccccc1NCC(=O)N/N=C(\C)c1cccs1	14*	3	-36	-17
O=C(O)COCC(=O)Nc1ccc(-n2cnnn2)cc1	11*	1	-27	-6
CC(C)(C)CC(=O)N1CCC(c2nc3c(nnn3Cc3c(F)cccc3Cl)c(=O)[nH]2)CC1	11*	-1	27	8
COc1ccc(CNC(=O)c2nc(S(=O)(=O)Cc3ccccc3)ncc2Cl)cc1	-6	-5	-8	24
O=C(Nc1ccc(N2CCN(C(=O)c3cccs3)CC2)cc1)c1cccc(F)c1	4	2	-13	-14
Cc1nc2c(c(=O)c3ccccc3n2C)c(=O)n1C1CCCCCC1	7	-4	0	18
O=C1c2ccccc2N(Cc2ccc(Cl)cc2)C2=NCCN12	11*	-1	-28	4
Cc1csc(=O)n1CCC(=O)OCC(=O)Nc1ccc(Cl)cn1	-1	-2	12	14
Clc1ccc(-c2nsc(N3CCOCC3)n2)c(Cl)c1	-2	3	5	-17
Cc1nn(Cc2ccccc2Cl)c2sc(C(=O)Nc3nccs3)cc12	6	5	-18	-32
CCCC(C(=O)NC(C)(C)C)N(CCN1CCOCC1)C(=O)CNS(=O)(=O)c1ccccc1 (configuration not stated)	2	1	2	-6
Nc1nc(Br)c2c(F)cccc2c1-c1ccc(Cl)cc1	11*	10	-39	-56
O=C(Nc1nc(-c2cccs2)cs1)c1ccc(Cl)s1	14*	5	-41	-26
COc1ccc(-n2cc(-c3ccccc3)c3c(NN4CCOCC4)ncnc32)cc1	0	0	-3	-1
O=C(OCC(=O)N1CCc2ccccc21)c1n[nH]c(=O)c2ccccc12	13*	-3	-66	14
CC(C)C(=O)NCCc1nc2ccccc2n1CCCOc1ccc(Cl)cc1	-4	0	12	-1
CCCCn1c(CCC(=O)O)nc2cc(S(=O)(=O)N3CCCC3)ccc21	8.3*	-2	-30	9
COC(=O)c1cc(-c2ccc(Br)cc2)n[nH]1	4	0	-11	-2
CCOC(=O)C(=CNc1cc(C)ccc1C)C(=O)OCC	-1	6	-5	-32
